Reference: PubChem BioAssay (Tox21)
Results filed as inconclusive are left out. Calls of active or inactive are those of the source. Unless noted, calls follow the shape of the dose curve; as a rule, active = well fitted curve in the direction sought with a large enough effect in the repeat runs; inconclusive = weak or mixed curves; inactive = no such curve, though single readings can be large; an effect the other way counts as inactive or inconclusive.

Legend:
[1] = qHTS assay for small molecule agonists of the p53 signaling pathway (AID 651631; calls by dose curve; also: nearly all actives have a fitted effect of over 15% in size; also: potency is read from the fitted curve at half-maximal effect); settings: HCT-116 p53RE-bla reporter, beta-lactamase FRET ratio, 16 h; series mostly up to 73.3 µM
Summary of the method: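 Testing took place in human colorectal HCT-116 cells with stable p53RE-driven beta-lactamase. After 16 h of compound exposure at 37 °C, a FRET substrate was added and fluorescence recorded 2 h later.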

[2] = qHTS assay for small molecule agonists of the p53 signaling pathway - cell viability (AID 651633; calls by dose curve; also: nearly all actives have a fitted effect of over 30% in size; also: potency is read from the fitted curve at half-maximal effect); settings: p53RE-bla HCT-116 viability, ATP luminescence, 16 h; series mostly up to 83.3 µM
Summary of the method: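 Viability counter-read: CellTiter-Glo luminescence (30 min, room temperature) in the same p53RE-bla plates. These plates had been exposed to compounds for 16 h at 37 C.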

[3] = qHTS assay for small molecules that induce genotoxicity in human embryonic kidney cells expressing luciferase-tagged ATAD5 - cell viability (AID 651634; calls by dose curve; also: nearly all actives have a fitted effect of over 25% in size); settings: HEK293T ATAD5-luc cells viability, CellTiter-Fluor, 15.5 h; series mostly up to 83.3 µM
Summary of the method: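 15.5 hr compound or vehicle exposure of HEK293T cells expressing luciferase-tagged ATAD5 at 37C; live-cell protease activity is read by fluorescence after 30 min of CellTiter-Fluor.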

[4] = qHTS assay for small molecule disruptors of the mitochondrial membrane potential - cell viability (AID 720634; calls by dose curve; also: nearly all actives have a fitted effect of over 20% in size; also: potency is read from the fitted curve at half-maximal effect); settings: HepG2 viability, ATP luminescence (CellTiter-Glo), 1 h; series mostly up to 83.2 µM
Summary of the method: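 In this qHTS format, HepG2 cells plated overnight were pinned with compound, incubated 1 hr, and assayed for ATP luminescence with CellTiter-Glo after m-MPI dye addition.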

[5] = qHTS assay for small molecule disruptors of the mitochondrial membrane potential (AID 720635); settings: HepG2 mitochondrial membrane potential, Mito-MPS dye ratio; series mostly up to 83.2 µM; also: potency is read from the fitted curve at half-maximal effect
Summary of the method: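 Mitochondrial membrane potential tracked with Mito-MPS dye, red aggregates (ex 540/em 590 nm) against green monomers (ex 490/em 535 nm). Compound treatment 1 hr at 37C, dye 30 min in HepG2.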

[6] = qHTS assay to test for compound auto fluorescence at 590 nm (red) in HepG2 cells (AID 720674); settings: HepG2 autofluorescence, red 540/590 nm, 1 h; series mostly up to 91.3 µM
Summary of the method: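 1 hr compound incubation on HepG2 cells, 37 C, 5% CO2; plate read ex 540 nm / em 590 nm; intensities reported as Rose Bengal sodium equivalents.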

[7] = qHTS assay to test for compound auto fluorescence at 535 nm (green) in HepG2 cells (AID 720675); settings: green autofluorescence 485/535 nm, 1 h; series mostly up to 91.3 µM
[8] = qHTS assay to test for compound auto fluorescence at 460 nm (blue) in HEK293 cells (AID 720678); settings: blue autofluorescence 405/460 nm; series mostly up to 91.3 µM
Summary of the method: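 Blue read-out at excitation 405 nm and emission 460 nm follows overnight compound exposure of HEK293 cells at 37C in 5% CO2. Activity is given as auto fluorescence equivalency to triamterene.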

[9] = qHTS assay to test for compound auto fluorescence at 590 nm (red) in HEK293 cells (AID 720679); settings: red autofluorescence 540/590 nm; series mostly up to 91.3 µM
Summary of the method: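 Red channel, Ex/Em 540/590nm; signal expressed as equivalency to Rose Bengal sodium. HEK293, 2,000 cells/well, 10% dialyzed FBS; 23 nL compound pinned after 4-5 hr attachment; overnight 37C/5% CO2 before reading.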

[10] = qHTS assay to test for compound auto fluorescence at 535 nm (green) in HEK293 cells (AID 720680); settings: green autofluorescence 485/535 nm; series mostly up to 91.3 µM
[11] = qHTS assay to test for compound auto fluorescence at 460 nm (blue) in HEK293 cell free culture (AID 720681); settings: cell-free medium, autofluorescence 405/460 nm (blue); series mostly up to 91.3 µM
Summary of the method: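 Blue fluorescence (Ex 405/Em 460 nm, triamterene-equivalent) was read immediately after pin transfer of compound or DMSO into medium (DMEM, 10% FBS) without cells.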

[12] = qHTS assay to test for compound auto fluorescence at 535 nm (green) in HEK293 cell free culture (AID 720682); settings: cell-free medium, green autofluorescence 485/535 nm, stronger effect = higher value; series mostly up to 91.3 µM
Summary of the method: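 DMEM + 10% FBS, cell-free; cpd or DMSO pinned in; Ex485/Em535 read; output as fluorescein-equivalent signal.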

[13] = qHTS assay to test for compound auto fluorescence at 590 nm (red) in HEK293 cell free culture (AID 720683); settings: cell-free medium autofluorescence, Ex540/Em590 red; series mostly up to 91.3 µM
Summary of the method: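 Red-channel autofluorescence of compounds in culture medium (DMEM, 10% FBS), no cells, measured at 540/590 nm. Rose Bengal sodium is the reference fluorophore for equivalence.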

[14] = qHTS assay to test for compound auto fluorescence at 590 nm (red) in HepG2 cell free culture (AID 720684); settings: cell-free medium autofluorescence, red 540/590 nm; series mostly up to 91.3 µM
Summary of the method: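 No cells present: MEM + 10% FBS only. Compound pinned in, red label read (540/590 nm). Activity = fluorescence equivalent to Rose Bengal sodium.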

[15] = qHTS assay to test for compound auto fluorescence at 460 nm (blue) in HepG2 cell free culture (AID 720685); settings: Cell-free culture medium, blue autofluorescence 405/460 nm; series mostly up to 91.3 µM
Summary of the method: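 Cell-free plates of MEM plus 10% FBS received 23 nL compound or DMSO vehicle; blue-channel (405/460 nm) intensity scored against triamterene as reference fluorophore.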

[16] = qHTS assay to test for compound auto fluorescence at 460 nm (blue) in HepG2 cells (AID 720687); settings: autofluorescence 405/460 nm, 1 h; series mostly up to 91.3 µM
Summary of the method: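 Blue-channel autofluorescence (Ex/Em 405/460 nm, triamterene-equivalent) was measured after 1 hr compound exposure at 37 C, 5% CO2. Cells were HepG2, plated overnight at 37 C in MEM plus 10% FBS.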

[17] = target: Glucocorticoid receptor (Homo sapiens) (UniProt P04150); assay: qHTS assay to identify small molecule agonists of the glucocorticoid receptor (GR) signaling pathway (AID 720691; active = well fitted activation curve with a large enough effect in the signal ratio in the repeat runs, not every such curve was filed as active; the % refers to the signal ratio); settings: GR-bla HeLa, beta-lactamase reporter ratio, 18 h; series mostly up to 62.4 µM
Summary of the method: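 Measures GR pathway activation through a GRE-beta-lactamase reporter stably integrated in HeLa cells, with 18 h compound treatment at 37 C and fluorescence detection using a FRET substrate.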

[18] = qHTS assay to test for compound auto fluorescence at 535 nm (green) in HepG2 cell free culture (AID 720686); settings: Cell-free medium, green autofluorescence 485/535 nm; series mostly up to 91.3 µM
[19] = target: Glucocorticoid receptor (Homo sapiens) (UniProt P04150); assay: qHTS assay to identify small molecule antagonists of the glucocorticoid receptor (GR) signaling pathway (AID 720692; active = well fitted inhibition curve with a large enough effect in the signal ratio in the repeat runs, not every such curve was filed as active; the % refers to the signal ratio; also: potency is read from the fitted curve at half-maximal effect); settings: GR-bla HeLa, beta-lactamase FRET ratio, dexamethasone-stimulated, 18 h; series mostly up to 58.5 µM
Summary of the method: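 Tox21 10K library screened in concentration-response for blockade of dexamethasone (5 nM final)-induced GRE-bla reporter activity in HeLa cells; 18 h treatment, fluorescence read.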

[20] = qHTS assay for small molecules that induce genotoxicity in human embryonic kidney cells expressing luciferase-tagged ATAD5 (AID 651632); settings: HEK293T ATAD5-luciferase induction, 16 h; series mostly up to 83.3 µM; also: nearly all actives have a fitted effect of over 15% in size
Summary of the method: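 Concentration-response screen for ATAD5 upregulation in HEK293T luciferase reporter cells; 16 hr treatment at 37C, then luminescence after 30 min with Amplite at room temperature.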
% is scaled to controls: 0 for no effect and ±100 for the full control effect.

Chain of Glucocorticoid receptor (Homo sapiens) (P04150 whole entry, looked up): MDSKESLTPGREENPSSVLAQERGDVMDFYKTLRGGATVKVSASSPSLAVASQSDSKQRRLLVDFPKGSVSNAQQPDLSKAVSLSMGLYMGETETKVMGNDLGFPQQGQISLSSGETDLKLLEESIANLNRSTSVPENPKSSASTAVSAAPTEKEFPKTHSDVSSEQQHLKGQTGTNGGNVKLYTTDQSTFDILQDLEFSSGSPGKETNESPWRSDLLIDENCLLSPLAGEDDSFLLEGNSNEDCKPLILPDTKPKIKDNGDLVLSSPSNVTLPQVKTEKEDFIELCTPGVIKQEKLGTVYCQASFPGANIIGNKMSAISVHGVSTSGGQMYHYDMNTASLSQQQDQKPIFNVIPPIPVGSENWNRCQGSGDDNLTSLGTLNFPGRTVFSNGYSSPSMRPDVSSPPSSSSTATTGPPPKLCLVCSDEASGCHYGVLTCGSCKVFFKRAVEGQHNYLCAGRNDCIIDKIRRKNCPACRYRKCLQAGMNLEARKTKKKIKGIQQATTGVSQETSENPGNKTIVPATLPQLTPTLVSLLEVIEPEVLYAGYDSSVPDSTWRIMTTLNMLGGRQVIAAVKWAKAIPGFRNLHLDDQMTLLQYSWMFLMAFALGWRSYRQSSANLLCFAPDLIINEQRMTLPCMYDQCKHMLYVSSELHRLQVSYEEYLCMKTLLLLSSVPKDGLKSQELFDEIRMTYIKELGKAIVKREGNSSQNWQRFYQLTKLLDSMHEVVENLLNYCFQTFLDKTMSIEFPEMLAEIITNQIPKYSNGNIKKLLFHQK

CC1(C)[C@@H](OC(=O)CCC(=O)O)CC[C@]2(C)[C@H]3C(=O)C=C4[C@@H]5C[C@@](C)(C(=O)O)CC[C@]5(C)CC[C@@]4(C)[C@]3(C)CC[C@@H]12
inactive: Potency [1] | Potency [2] | Potency [3] | Potency [4] | Potency [5] | fluorescence, relative to Rose Bengal [6] -0.342% [at 18.6 µM] | fluorescence, % of fluorescein control [7] -0.0594% [at 18.6 µM] | fluorescence, % of triamterene [8] 0.0377% [at 18.6 µM] | fluorescence, % of fluorescent control [9] 0.163% [at 18.6 µM] | fluorescence, % of fluorescein [10] -0.0149% [at 18.6 µM] | fluorescence, % of fluorescent control [11] -0.141% [at 18.6 µM] | activity change [12] -0.0002% [at 18.6 µM] | fluorescence, % of fluorescent control [13] 0.073% [at 18.6 µM] | fluorescence, % of Rose Bengal [14] 0.105% [at 18.6 µM] | fluorescence, % of fluorescent control [15] 0.0251% [at 18.6 µM] | fluorescence, % of fluorescent control [16] -0.0128% [at 18.6 µM] | Potency [17]

COc1ccccc1Oc1c(NS(=O)(=O)c2ccc(C(C)(C)C)cc2)nc(-c2ncccn2)nc1OCCO
inactive: Potency [1] | Potency [2] | Potency [3] | Potency [4] | outcome [6] | outcome [7] | Potency [8] | outcome [9] | outcome [10] | Potency [11] | outcome [12] | outcome [13] | outcome [14] | Potency [15] | outcome [18] | Potency [17]

CC/C=C1/OC(=O)c2ccccc21
inactive: Potency [1] | Potency [2] | Potency [3] | Potency [4] | Potency [5] | outcome [6] | outcome [7] | Potency [8] | outcome [9] | outcome [10] | Potency [11] | outcome [12] | outcome [13] | Potency [15] | outcome [18] | Potency [16] | Potency [17]

CC(=O)[C@H]1[C@H](C#N)C[C@H]2[C@@H]3CC=C4C[C@@H](O)CC[C@]4(C)[C@H]3CC[C@@]21C
active: Potency [19] 10.6 µM
inactive: Potency [1] | Potency [2] | Potency [3] | Potency [4] | Potency [5] | outcome [6] | outcome [7] | outcome [9] | outcome [10] | Potency [11] | outcome [12] | outcome [13] | outcome [14] | Potency [15] | outcome [18] | Potency [16] | Potency [17]

O=C1c2ccccc2C(=O)C1(O)O
active: Potency [1] 27.4 µM | Potency [5] 24.5 µM
inactive: Potency [20] | Potency [3] | outcome [6] | outcome [7] | Potency [8] | outcome [9] | outcome [10] | Potency [11] | outcome [12] | outcome [13] | outcome [14] | Potency [15] | Potency [16] | Potency [17]

CCC1CO1 (stereo not drawn)
inactive: Potency [1] | Potency [2] | Potency [3] | Potency [4] | Potency [5] | outcome [6] | outcome [7] | Potency [8] | outcome [9] | outcome [10] | Potency [11] | outcome [12] | outcome [13] | outcome [14] | Potency [15] | outcome [18] | Potency [16] | Potency [17] | Potency [19]

CCC(OCCCOC)OC(C)=O (stereo not drawn)
inactive: Potency [1] | Potency [20] | Potency [2] | Potency [4] | outcome [6] | outcome [7] | Potency [8] | outcome [9] | outcome [10] | Potency [11] | outcome [12] | outcome [13] | Potency [15] | outcome [18] | Potency [16] | Potency [17]

COc1ccccc1N1CCN(CCCCNC(=O)c2ccc(-c3ccc(C(C)=O)cc3)cc2)CC1
inactive: Potency [1] | Potency [3] | Potency [4] | Potency [5] | outcome [6] | outcome [7] | Potency [8] | outcome [9] | outcome [10] | Potency [11] | outcome [12] | outcome [13] | outcome [14] | Potency [15] | outcome [18] | Potency [16] | Potency [17] | Potency [19]

c1cc(N(CC2CO2)CC2CO2)ccc1Cc1ccc(N(CC2CO2)CC2CO2)cc1 (stereo not drawn)
active: Potency [1] 24.3 µM | Potency [4] 48.6 µM | Potency [5] 27.3 µM
inactive: Potency [2] | outcome [6] | outcome [7] | Potency [8] | outcome [9] | outcome [10] | Potency [11] | outcome [12] | outcome [13] | outcome [14] | Potency [15] | outcome [18] | Potency [16]

O=C=Nc1ccc(Cl)c(Cl)c1
inactive: Potency [1] | Potency [2] | outcome [6] | outcome [7] | Potency [8] | outcome [9] | outcome [10] | Potency [11] | outcome [12] | outcome [13] | outcome [14] | Potency [15] | outcome [18] | Potency [16]
active: Potency [5] 7.57 µM

NC1[C@H]2CN(c3nc4c(cc3F)c(=O)c(C(=O)O)cn4-c3ccc(F)cc3F)C[C@@H]12 (stereo partly drawn)
active: Potency [1] 29.8 µM
inactive: Potency [2] | Potency [4] | outcome [6] | outcome [7] | Potency [8] | outcome [9] | outcome [10] | Potency [11] | outcome [12] | outcome [13] | outcome [14] | Potency [15] | outcome [18] | Potency [16] | Potency [17]

O[C@@H]1CO[C@H]2[C@@H]1OC[C@@H]2O
inactive: Potency [1] | Potency [2] | Potency [3] | Potency [4] | Potency [5] | outcome [6] | outcome [7] | Potency [8] | outcome [9] | outcome [10] | Potency [11] | outcome [12] | outcome [13] | outcome [14] | Potency [15] | outcome [18] | Potency [16] | Potency [17]

CC(C)COCC(CN(Cc1ccccc1)c1ccccc1)N1CCCC1 (stereo not drawn)
inactive: Potency [20] | outcome [6] | outcome [7] | Potency [8] | outcome [9] | outcome [10] | Potency [11] | outcome [12] | outcome [13] | outcome [14] | Potency [15] | outcome [18] | Potency [16] | Potency [17]
active: Potency [1] 13.3 µM | Potency [2] 11.9 µM

Clc1cc(Cl)nc(Cl)n1
inactive: Potency [1] | Potency [2] | Potency [4] | Potency [5] | outcome [6] | outcome [7] | Potency [8] | outcome [9] | outcome [10] | Potency [11] | outcome [12] | outcome [13] | outcome [14] | Potency [15] | Potency [16]
